Experiment in all cases: NCI-60 one-dose screen, 48 h (100 = growth as untreated, 0 = no growth, -100 = all killed)
Settings in all cases: 10 µM unless noted

Assay [1] has as its system SR leukemia.
The test system of assay [2] is RPMI-8226 leukemia.
Assay [3] deals with OVCAR-8 ovarian.
Assay [4] concerns OVCAR-5 ovarian.
Assay [5] deals with SK-OV-3 ovarian.
The subject of assay [6] is IGROV1 ovarian.
In assay [7] the test system is HS 578T breast.
Assay [8] has as its system NCI/ADR-RES ovarian.
Assay [9] concerns T-47D breast.
For assay [10], the system named is BT-549 breast.
Assay [11] relates to MDA-MB-435 melanoma.
Assay [12] has as its system SW-620 colon.
In assay [13] the test system is MCF7 breast.
Assay [14] deals with HCT-116 colon.
The test system of assay [15] is HCC-2998 colon.
The subject of assay [16] is KM12 colon.
Assay [17] relates to OVCAR-4 ovarian.
The subject of assay [18] is OVCAR-3 ovarian.

Structures are written as SMILES. Compounds without any hit were thinned out: in the full panel of roughly 83,000, 20% have a hit.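 Activity criterion: percent growth below 10, measured after cells in 96-well plates were exposed to a single compound concentration for 48 hours.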 A number with no mark means an inactive call. Active and inactive are the calls of the source.

For `Cc1cn(-c2cc(NC(=O)c3cncc(C#Cc4cnc5ccc(O[C@@H]6CCOC6)nn45)c3)cc(C(F)(F)F)c2)cn1`, the growth is -35.6% (active) in assay [1]; -29.8% (active) in assay [2]; -49.7% (active) in assay [3]; 0.672% (active) in assay [4]; -22.3% (active) in assay [5]; -9.41% (active) in assay [6]. Moreover, the growth in assay [7] is -25.1% (active); in assay [8] it was 40.4%; in [9], -28.6% (active); in assay [10], -96% (active); in [11], -83.1% (active); in assay [12], 6.01% (active). The growth is -52% (active) in [13], -95.7% (active) in [14], -13.7% (active) in assay [15] and -21.5% (active) in [16].
Turning to `C#C[C@]1(O)CC[C@H]2[C@@H]3CC=C4c5sc(-c6ccccn6)nc5CC[C@]4(C)[C@H]3CC[C@@]21C`, the growth was 29.3% in assay [1]; 91.8% in [3]; 94.2% in assay [4]; 98.6% in assay [17]; 76.8% in assay [5]; 88.9% in assay [6]. Moreover, the growth was 88% in assay [18]; 14.4% in assay [7]; 89.8% in assay [8]; 85.3% in assay [9]; 59.8% in assay [10]; 74.2% in assay [12]. The growth is 49.3% in [13], 62% in [14], 92.5% in assay [15] and 85.7% in assay [16].
Consider `COCCC[C@H]1O[C@@](O)([C@H](C)[C@@H]2CC(OC)C(O)/C=C(C)/C=C(C)/C=C(\C)C(OC3O[C@@H](C)[C@H](O)C(O)[C@@H]3O)C(C)/C=C(C)/C=C(OC)/C=C(\C)C(=O)O2)C(OC)C(O)[C@]1(C)O[C@H]1C[C@@H](O)[C@H](O[C@H]2C[C@](C)(O)[C@H](O)C(C)O2)C(C)O1` (some centres not stated), for which the growth was 113% in assay [1]; 27.5% in assay [2]; 41.9% in [3]; 78.9% in assay [4]; 61% in assay [5]; 88.1% in assay [6]. In addition, the growth is 74.9% in assay [18]; 86.1% in assay [7]; 67.3% in [8]; 24.6% in assay [9]; 28.7% in [10]; 54.9% in assay [11]. Also, the growth in [12] is 76.4%; in assay [13], 22.4%; in assay [14], 48.2%; in assay [16], 66.5%.
As for `O=C1Nc2ccc(Br)cc2/C1=N\c1nnc(-c2ccc(Cl)cc2)o1`, the growth was 10.9% in assay [1]; 62.5% in assay [2]; 82.6% in [3]; 98.7% in [4]; 73.3% in [5]; 55.3% in [6]. Further, the growth in assay [7] was 83.1%; in assay [8], 36.9%; in assay [9], 76.7%; in [10], 63.1%; in [11], -20.7% (active); in assay [12], 16.5%. The growth is 34.9% in assay [13], 49.2% in assay [14], 96.2% in assay [15] and 70% in assay [16].
Take `CC(C)(C)n1nnnc1C(Nc1nccs1)c1cc2cccc3ccc4cccc1c4c32` (configuration not stated): the growth in assay [1] is 84.5%; in assay [2], 94.9%; in [3] it was 97.6%; in [4], 59.7%; in assay [5] it was 109%; in [6], 85.5%. Besides, the growth in assay [7] is 88.3%; in assay [8], 103%; in [9] it was 73.6%; in assay [10], 100%; in assay [11], 96.2%; in assay [12], 98.8%. Further, the growth was 76.3% in assay [13], 91.7% in [14], 113% in [15] and 101% in assay [16].
For `CC(C)C(=O)Nc1ccc(-c2nc(-c3cccc(O)c3)c(-c3ccnc(Br)c3)[nH]2)cc1`, the growth in assay [1] is -3.9% (active); in assay [3] it was 49.5%; in assay [4], 84.3%; in assay [17], 43.4%; in assay [5], 54.5%; in assay [6], 59.4%. The growth was 56.1% in assay [18]; -12% (active) in [7]; 92.3% in [8]; 7.84% (active) in assay [9]; 60.5% in assay [10]; 43.2% in [12]. Further, the growth was 11.7% in assay [13], 53.4% in assay [14], 67.9% in [15] and 43.3% in [16].
On to `c1ccc(-c2c(-c3ccccc3)[n+](Cc3ccc4ccccc4c3)c(-c3ccccc3)n2Cc2ccc3ccccc3c2)cc1`, for which the growth in assay [1] was -41.1% (active); in [2], -30.5% (active); in assay [3], -69.3% (active); in [4] it was -96.3% (active); in assay [5], -92.9% (active); in assay [6], -76.5% (active). For the same molecule, the growth is -87.8% (active) in [18]; -50.4% (active) in [7]; -65.8% (active) in assay [8]; -60.9% (active) in assay [9]; -87.1% (active) in [10]; -93.9% (active) in [11]. Further, the growth is -81.7% (active) in [12]; -72.9% (active) in assay [13]; -74.8% (active) in assay [14]; -90.3% (active) in [15]; -82.9% (active) in [16].
As for `O=C(Nc1ccc(Cl)cc1)Nc1nc2ccc([N+](=O)[O-])cc2s1`, the growth was -24.3% (active) in assay [1]; 6.03% (active) in assay [3]; 18.4% in [4]; -4.3% (active) in assay [17]; -12.3% (active) in assay [5]; 14.7% in assay [6]. Besides, the growth was -26.6% (active) in assay [18]; -15.8% (active) in [7]; -6.91% (active) in [8]; -25.9% (active) in [9]; -38% (active) in assay [10]; -27.7% (active) in assay [11]. The growth in [12] is 0.202% (active); in [13] it was -15.4% (active); in assay [14], -35.1% (active); in assay [15], -27.6% (active); in assay [16] it was -13.2% (active).
In the case of `C=C(C)[C@@H]1CC[C@]2(COS(C)(=O)=O)CC[C@]3(C)[C@H](CC[C@@H]4[C@@]5(C)CCCNC(C)(C)[C@@H]5CC[C@]43C)[C@@H]12`, the growth is -1.07% (active) in assay [1]; 44.9% in [2]; 92.1% in assay [3]; 92.5% in assay [4]; 107% in assay [5]; 78.2% in assay [6]. Also, the growth in [18] is 92.2%; in assay [7], 91.4%; in assay [8] it was 92%; in assay [9], 77.5%; in [10] it was 93.9%; in assay [11] it was 44.9%. In addition, the growth in assay [12] was 4.87% (active); in assay [13], 3.49% (active); in assay [14], 15.6%; in assay [15], 16.4%; in assay [16] it was 26.2%.

These data come from PubChem BioAssay (NCI).
